Data taken from PubChem BioAssay AID2284350 (EPA ToxCast).
Records with an inconclusive call do not appear. Activity calls are given as the source filed them. Rule for the calls: active = hit-call score of the fitted dose curve at least 0.9, where 1 is the maximum; inconclusive = response in the unintended direction; inactive = score below 0.9.

Tested on: zebrafish Peroxisome Proliferator-activated Receptor alpha (PPARa), gene 563298
Experiment: ATG_zfPPARa_EcoTox2: Attagene TRANS-FACTORIAL EcoTox-2 HepG2 Assay for zebrafish Peroxisome Proliferator-activated Receptor alpha (PPARa)
Procedure: ATG_EcoTox2 is a cell-based, multiplexed assay created by modifying the existing Attagene TRANS-FACTORIAL system to include a panel of nuclear receptors from some or all the following species: human (Homo sapiens), african clawed frog (Xenopus laevis), rainbow trout (Oncorhynchus mykiss), japanese medaka (Oryzias latipes), and zebrafish (Danio rerio). The ECOTOX2-FACTORIAL format uses HepG2, a human liver cell line, with measurements taken at 24 hours after chemical dosing in a 24-well plate. ATG_zfPPARa_EcoTox2 is one of 29 assay components calculated in the ATG_EcoTox2 assay. It is designed to make measurements of mRNA induction, a form of inducible reporter, as detected with fluorescence intensity signals by Reverse transcription polymerase chain reaction (RT-PCR) and Capillary electrophoresis technology.The assay endpoint ATG_zfPPARa_EcoTox2 was analyzed in the positive analysis fitting direction relative to DMSO as the negative control and baseline of activity. Using a type of inducible reporter, measures of mRNA for gain-of-signal activity can be used to understand the reporter gene at the transcription factor-level as they relate to the gene PPARa. Furthermore, this assay endpoint can be referred to as a primary readout, because this assay has produced multiple assay endpoints where this one serves a reporter gene function. To generalize the intended target to other relatable targets, this assay endpoint is annotated to the nuclear receptor intended target family, where the subfamily is non-steroidal.
Human liver HepG2 cells are transiently transfected with multiple reporter transcription units (MRTUs) in 6-well plates using FuGene 6 reagent (Roche; 3 ml FuGene/1 mg DNA). The MRTU constructs are regulated by a cis-regulating element (promoter). Each RTU expresses a GAL4-UAS that regulates the transcription of a nearby target reporter gene sequence. A major difference between the CIS and TRANS system is that in CIS activities of endogenous TFs are measured, whereas the TRANS assay evaluates changes in activities of exogenous, chimeric NR-Gal4 proteins. […] At the end of 24 hour incubation, total RNA was isolated using TriZol reagent (Invitrogen). The isolated RNA is then reverse-transcribed using oligo(dT) primer and Mo-MLV reverse transcriptase (Invitrogen) with DNAse I (Ambion) treatment for 30 min. The one-tenth of the produced cDNA was amplified by PCR using Taq DNA polymerase (Invitrogen) and two reporter sequence-specific primers. The PCR products were fluorescently labeled by primer extension with 6-arboxyfluorescein (6-FAM) 5'-labeled reporter sequence-specific primer (2 min at 95 C, 20 s at 68 C and 10 min at 72 C) and these products were digested with 5U of HpaI (New England Biolabs) for 2h at 37 C. The fragments were purified using Qiaquick PCR columns (Qiagen), analyzed on an ABI 3130xL genetic analyzer (Applied Biosystems) with peak positions identified by using a set of X-rhodamine (ROX)-labeled MapMarker1000 molecular weight standards (BioVentures). The raw capillary electrophoresis data was processed using Attagraph software (Attagene).

Compound | outcome | AC50
O=P(Oc1ccccc1)(Oc1ccccc1)Oc1ccccc1 | inactive | –
O=S(=O)(O)C(F)(F)C(F)(F)C(F)(F)C(F)(F)C(F)(F)C(F)(F)F | inactive | –
[Cl][Sn]([c]1ccccc1)([c]1ccccc1)[c]1ccccc1 | inactive | –
O=C(O)C(F)(F)C(F)(F)C(F)(F)C(F)(F)C(F)(F)C(F)(F)C(F)(F)F | – | 52.7 µM (active)
CCCCOCN(C(=O)CCl)c1c(CC)cccc1CC | inactive | –
